The panel holds about 83,000 compounds, 20% with a hit somewhere; the sample as a whole holds those more often.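 Step 1: grow cells in 96-well plates. Step 2: add test compound at a single concentration. Step 3: incubate 48 h. Step 4: record percent growth.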 Values without a mark were called inactive. Activity calls are given as the source filed them. The calls were made as follows: active = growth percent below 10; inactive = the rest.
Key:
Test in all cases: NCI-60 one-dose screen, 48 h (100 = growth as untreated, 0 = no growth, -100 = all killed)
Details in all cases: 10 µM unless noted
NCI-H23 lung = test system: NCI-H23 lung
NCI-H226 lung = test system: NCI-H226 lung
NCI-H322M lung = test system: NCI-H322M lung
HOP-62 NSCLC = test system: HOP-62 NSCLC
NCI-H460 lung = test system: NCI-H460 lung
NCI-H522 lung = test system: NCI-H522 lung
A549/ATCC NSCLC = test system: A549/ATCC NSCLC
786-0 renal = test system: 786-0 renal
COLO 205 colon = test system: COLO 205 colon
HOP-92 NSCLC = test system: HOP-92 NSCLC

| SMILES | growth (NCI-H23 lung) | growth (NCI-H226 lung) | growth (NCI-H322M lung) | growth (HOP-62 NSCLC) | growth (NCI-H460 lung) | growth (NCI-H522 lung) | growth (A549/ATCC NSCLC) | growth (786-0 renal) | growth (COLO 205 colon) | growth (HOP-92 NSCLC) |
| --- | --- | --- | --- | --- | --- | --- | --- | --- | --- | --- |
| Cc1cc2c3ccc(C)[n+](C)c3ccc2n1C | 23.3% | 80.9% | 99.5% | 33.8% | 61.7% | 49.7% | -0.921% (active) | 53.4% | 10.7% | – |
| Clc1cccc(Cl)c1C1CSc2ccccc2N=C1c1ccccc1 (configuration not stated) | 75.6% | 82.7% | 86.3% | 84.6% | 83.1% | 63.6% | 73.8% | 90.6% | 102% | – |
| CCOC(=O)N[C@H]1CCc2cc(OC)c(OC)c(OC)c2-c2ccc(SC)c(=O)cc21 | 27.4% | -7.68% (active) | 30.7% | 30.1% | 2.01% (active) | -8.99% (active) | 17.3% | 15.6% | -4.99% (active) | – |
| COc1cc(C(=O)N2CCN(c3ccccc3)CC2)c2ccccc2n1 | 21.2% | 37.3% | 44.3% | 41.1% | 8.4% (active) | -7.75% (active) | 25.3% | 26% | -44.9% (active) | – |
| O=C(CCl)Oc1ccc([N+](=O)[O-])cc1 | 108% | 102% | 106% | 98.9% | 107% | 107% | 108% | 108% | 116% | – |
| Cc1[nH]c(=S)[nH]c(=O)c1C | 101% | 99.7% | 114% | 107% | 109% | 95.4% | 94.3% | 106% | 115% | – |
| C/C(O)=C(/C=N\C(=S)Nc1ccc(S(=O)(=O)Nc2nccs2)cc1)C(=O)Nc1ccccc1C | 94.6% | 73.2% | 99.7% | 96.1% | 102% | 91.6% | 92.6% | 96.7% | 104% | – |
| O=C(O)Cc1ccccn1 | 102% | 102% | 102% | 109% | 108% | 100% | 106% | 102% | 97.8% | – |
| CCC12OC(COc3ccccc3)CN1CCN2c1ccccc1 (configuration not stated) | 98.2% [100 µM] | 93.8% [100 µM] | 93.3% [100 µM] | 98.9% [100 µM] | 106% [100 µM] | 87.6% [100 µM] | 94.1% [100 µM] | 96.6% [100 µM] | 118% [100 µM] | – |
| NNC(=O)c1ccccc1N | 101% | 114% | 118% | 90.6% | 118% | 130% | 120% | 96.9% | 133% | – |
| CC(=O)OCC1CCC(COC(C)=O)CC1 (configuration not stated) | 95.5% | 105% | 96.6% | 90.8% | 110% | 67.4% | 79.7% | 95.3% | 120% | – |
| COC1OC(C(COC(C)=O)OC(C)=O)C(OC(C)=O)C(OC(C)=O)C1OC(C)=O (configuration not stated) | 112% | 99.4% | 115% | 99.3% | – | 103% | 106% | 107% | 116% | 128% |
| CCOC(=N)CC(=O)Nc1cccc(C)c1Cl | 100% | 84.5% | 99.6% | 102% | 105% | 110% | 106% | 106% | 100% | – |
| Nc1cccc2cccc(O)c12 | 90.6% | 96.1% | 79.2% | 104% | 86.5% | 70.5% | 106% | 108% | 102% | – |
| ON1CCCC1 | 108% | 103% | 108% | 108% | 109% | 91.9% | 100% | 98.4% | 113% | – |
| COc1nc2ccccc2s1 | 94.7% | 97.3% | 111% | 114% | – | 96.3% | 96.8% | 104% | 93.1% | 99.2% |
| Nc1cc(N)ncn1 | 95.1% | 93.9% | 103% | 112% | 107% | 104% | 103% | 104% | 104% | – |

| SMILES | growth (NCI-H23 lung) | growth (NCI-H226 lung) | growth (NCI-H322M lung) | growth (HOP-62 NSCLC) | growth (NCI-H460 lung) | growth (NCI-H522 lung) | growth (A549/ATCC NSCLC) | growth (786-0 renal) | growth (COLO 205 colon) | growth (HOP-92 NSCLC) |
| --- | --- | --- | --- | --- | --- | --- | --- | --- | --- | --- |
| CC(=O)c1cccs1 | 93.8% | 98.8% | 97.7% | 83.8% | 104% | 89.3% | 92% | 95.1% | 116% | – |
| C=C1CC2(OC1=O)C(=O)N(C)c1ccc(I)cc12 (configuration not stated) | -62.6% (active) | -37.3% (active) | 50.6% | 58.9% | – | -56.9% (active) | -19.3% (active) | -71.5% (active) | -84.2% (active) | -95.7% (active) |
| OC(CBr)CCBr (configuration not stated) | 105% | 110% | 101% | 97.2% | – | 96.5% | 90.8% | 103% | 105% | 102% |
| C[n+]1c(/C=C\C=C\N2CCCCC2)sc2ccccc21 | 12.1% | 17.7% | 17.6% | -29.1% (active) | – | -49.3% (active) | -13.7% (active) | -42.4% (active) | -42.7% (active) | -42.3% (active) |
| COc1ccc(C(=O)/C(=N/Nc2ccccc2)c2ccc(OC)cc2)cc1 | 89% | 94.2% | 103% | 102% | – | 79.3% | 85.4% | 94.2% | 99.9% | 82.1% |
| CC(C)OCC(CCl)OC(=O)Nc1ccccc1 (configuration not stated) | 93% | 100% | 99.4% | 104% | – | 98.4% | 102% | 100% | 111% | 89.5% |
| Clc1ncnc2nc[nH]c12 | 94.4% | 96.3% | 104% | 83.7% | – | 70.5% | 101% | 101% | 101% | 68.8% |
| C=C(c1ccc(N(C)C)cc1)c1ccc(N(C)C)cc1 | 16.2% | 44.3% | 29.7% | 23.1% | – | -28.6% (active) | 30.8% | 34.6% | -4.63% (active) | -2.12% (active) |
| Nc1ccccc1SC1CC(=O)N(c2ccc(Cl)c(Cl)c2)C1=O (configuration not stated) | 104% | 106% | 128% | 96.6% | – | 117% | 99.9% | 93.9% | 127% | 101% |
| NNC(=O)N/N=C1\C(=O)N(c2nccs2)C(=O)C(=O)C1c1nc2ccccc2s1 (configuration not stated) | 95.6% | 89.1% | 105% | 81.3% | – | 83.1% | 75.8% | 118% | 98.6% | 98.6% |
| CC1CCC(C(C)(C)[N+](C)(C)C)CC1 (configuration not stated) | 100% | 100% | 106% | 96.9% | – | 106% | 95.9% | 96.1% | 106% | 101% |
| Oc1cccc(CNC2CCCCC2)c1 | 107% | 102% | 129% | 111% | – | 90.4% | 101% | 102% | 120% | 97.5% |
| CC(=O)OCC1OC(n2cnc3c(=S)nc(N)[nH]c32)C(OC(C)=O)C1OC(C)=O (configuration not stated) | 88.3% | 68.2% | 77.3% | 49.3% | – | 83.5% | 105% | 66% | 120% | 28.4% |
| CN(C)c1ccc2c(N(C)C)cc(N(C)C)nc2c1 | 97.5% | 83.2% | 64.9% | 82.1% | – | 79.3% | 98.5% | 94.8% | 65% | 69.8% |
| CCCCCCCCNC(=O)C(C)C | 94.6% | 96.4% | 107% | 104% | – | 92.5% | 102% | 107% | 108% | 90% |
| Nc1ccc2c(c1)Cc1cc(N)c(N)cc1-2 | 86.2% | 95.4% | 92% | 95% | – | 74.6% | 77.9% | 107% | 103% | 101% |
